According to PubChem BioAssay (NCI):
Compounds without any hit were thinned out: in the full panel of roughly 83,000, 20% have a hit.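 Note: values are percent growth. 100 is the growth of untreated cells, values between 100 and 0 indicate rising inhibition; between -100 and 0 indicates cell death.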 Values without a mark were called inactive. The source made the active and inactive calls.

These compounds were tested on T-47D breast (assay: NCI-60 one-dose screen, 48 h (100 = growth as untreated, 0 = no growth, -100 = all killed)). Details: 10 µM unless noted.
Procedure: Growth inhibition of the T-47D human tumor cell line is measured as a screen for anti-cancer activity. Cells are grown in 96 well plates and exposed to the test compound for 48 hours. Compounds are tested at a single concentration, which is 10^-5 M for most compounds. The reported endpoint is percent growth (GI% or GIPRCNT), where numbers from 0 - 100% represent growth inhibition, and numbers from -100% - 0 represent cell death. For example, a value of 40 represents 60% growth inhibition. A value of 0 means no net growth occurred over the course of the experiment. A value of -40 indicates 40% of cells at the beginning of the experiment died by the end of the experiment. A value of -100 means all cells are dead at the end of the experiment.
NCI-60 Human Tumor Cell Lines Screen was performed using the standard one-dose NCI protocol, which is described in more detail at https://dtp.cancer.gov/discovery_development/nci-60/default.htm.
Compounds with GIPRCNT values below 10 were considered active. Activity score was based on GIPRCNT using the following formula: […]
Score is 0 for GIPRCNT values of 100 or above, 50 for GIPRCNT values of 0, and 100 for GIPRCNT values of -100.

| Compound | growth |
| --- | --- |
| COCN1CCC2N(COC)CCC3N(COC)CCC1N23 (stereo not given) | 99.6% |
| O=C(/C=C/c1c(Cl)nc2sccn12)c1nccs1 | 87.5% |
| COC(=O)c1c2c(c(C)[n+]([O-])c1C)C(=O)C(NCc1ccc(F)c(Cl)c1)=CC2=O | -5.44% (active) |
| Cc1cc(NCCCCNc2ccnc3cc(Cl)ccc23)nc(Nc2ccc(C(=O)N3CCCC3)cc2)n1 | -31.2% (active) |
| COC(=O)[C@]12CC[C@@H](C)[C@H](C)[C@@H]1C1=CC[C@@H]3[C@@]4(C)C(C=O)=C[C@@](C)(COS(C)(=O)=O)C4[C@H](O)C[C@@]3(C)[C@]1(C)CC2 (stereo not given in full) | -29.4% (active) |
| Cc1cccc(-c2nc(N(C)c3ccc4ncsc4c3)c3ccccc3n2)n1 | 60.6% |
| COc1ccccc1NC(=O)N/C(N)=N/c1nc2ccccc2s1 | 52.2% |
| O=C(/C=C/c1c(Cl)nc2sccn12)c1ccc(F)c(F)c1 | 50.3% |
| O=C(Nc1cccc(Cl)c1)c1cc(N=Nc2ccc([N+](=O)[O-])cc2Cl)ccc1O | 53.6% |
| O=C(/C=C/c1cccc(O)c1)c1cccc(-n2cc(-c3ccc4ccccc4c3)[nH]c2=O)c1 | -22.5% (active) |
| O=C(CSc1nccc(Nc2ccc(S(=O)(=O)Nc3nccs3)cc2)n1)c1ccc(F)cc1 | 84% |
| COc1ccc(/C=N\NC(=O)c2cc(-c3ccc(Br)cc3)n(-c3ccc(S(N)(=O)=O)cc3)n2)cc1 | 30.9% |
| COc1ccc(NC(=O)CSc2nnc(-c3cc(-c4ccc(S(N)(=O)=O)cc4)nc4ccccc34)n2-c2ccccc2)cc1 | 58.2% |
| C[C@H](NC(=O)[C@@H]1CSSC[C@@H](NC(=O)c2nc3ccccc3cc2O)C(=O)NCC(=O)N1C)c1ccccc1 | -35.6% (active) |
| O=C1/C(=C/c2ccc(Br)cc2)C=C(c2ccccc2)N1CCc1ccccc1 | 50.5% |
| O=[N+]([O-])c1ccc(OCCO)cc1 | 101% |
| OC(COc1ccccc1Cl)COc1ccccc1Cl | 97.1% |
| Nc1n[nH]c2cc(F)c([C@@H]3Nc4c(F)cc5[nH]ncc5c4[C@H]4C5CCC(C5)[C@@H]34)cc12 (stereo not given in full) | 83.8% |
| COC(=O)[C@]12CC[C@@H](C)[C@H](C)[C@@H]1C1=CC[C@@H]3[C@@]4(C)C(C=O)=C[C@@](C)(COS(C)(=O)=O)[C@@H]4C(=O)C[C@@]3(C)[C@]1(C)CC2 | 33% |
| COc1cc(-c2nc(N3CCN(C)CC3)c3ccccc3n2)cc(OC)c1OC | 65.3% |

| Compound | growth |
| --- | --- |
| COC(=O)[C@]12CC[C@@H](C)[C@H](C)[C@@H]1C1=CC[C@@H]3[C@@]4(C)C(C=O)=C[C@@](C)(COC(C)=O)[C@@H]4C(=O)C[C@@]3(C)[C@]1(C)CC2 | 39% |
| N#CC1=C(c2ccc(Br)cc2)NC(SCC(=O)c2ccc(Br)cc2)NC1=O (stereo not given) | 92.8% |
| CNS(=O)(=O)c1n[nH]nc1-c1cc(C(C)(C)C)c(O)c(C(C)(C)C)c1 | 78.9% |
| O=C(O)c1ccc2c(c1Cl)C(=O)c1ccccc1C2=O | 101% |
| CCN(CC)CCn1nc2c3c(cccc3c1=O)-c1ccccc1-2 | 9.48% (active) |
| COc1cccc(/C=C/C(=O)c2c(C)nc3ccccc3c2/C=C/c2ccc(C)cc2)c1OC | 29.1% |
| CCCCCCCCCCN(CCCCCCCCCC)CC(=O)c1ccc2cc(Br)c3ccccc3c2c1 | 72.1% |
| COc1ccc(-c2csc(C3=C(O)CN(C(C)C)C3=N)n2)cc1OC | 91.4% |
| N#CC1=C(/N=C/c2ccccc2)Oc2c(ccc3ccccc23)C1c1ccccc1 (stereo not given) | 49.8% |
| Cn1c(=O)c2c(nc(Cl)n2CCl)n(C)c1=O | 103% |
| O=C(N/N=C/C=C/c1ccc([N+](=O)[O-])o1)c1cc2ccccc2cc1O | -65.5% (active) |
| Cc1ccc(N(C(=O)CCc2c[nH]c3ccccc23)[C@H](C(=O)Nc2ccc(Cl)cc2)c2cccc([N+](=O)[O-])c2)cc1 | 72.5% |
| CNC(=O)c1cc(Oc2cccc3nc(Nc4ccc(F)c(Cl)c4)ccc23)ccn1 | 66% |
| CCCCCCCCCOc1c(OC)cc(C2CC(=O)Nc3c2c(C)nn3-c2nc3ccccc3[nH]2)cc1OC (stereo not given) | -11% (active) |
| O=C1/C(=C\c2cccnc2)SC(=S)N1CCc1ccc(O)cc1 | 37.6% |
| COc1cc(C2NC(=O)c3ccccc3N2)ccc1OCCCCCOc1c(OC)cc(C2=NOC(c3cc(OC)c(OC)c(OC)c3)C2)cc1OC (stereo not given) | 39.8% |
| COc1ccc(-c2csc(C3=C(O)CN(CCCN4CCCC4=O)C3=N)n2)cc1OC | 86.5% |
| O=Cc1ccc(O)c2ncccc12 | 22.8% |
| CCN(CCNc1ccc(C)c2sc3ccccc3c(=O)c12)CC(C)(C)O | 80.7% |
| O=C(c1ccccc1)N1N=C(c2ccccc2)CC1c1nnc2n(Cc3ccccc3)c(=O)c3c4c(sc3n12)CCCC4 (stereo not given) | 122% |
